Data as given in PubChem BioAssay AID485346 (Sanford-Burnham Center for Chemical Genomics, 2010).
The whole screen tested about 330,000 compounds, of which about 10,000 (3%) were called active. The entries come from a sample that favours actives as a whole. Values without a mark were called inactive.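 How the source made its calls: active means inhibition of at least 50% at 8 µM in the primary screen; inactive means the rest.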

biological target: Protein Mdm4 (Homo sapiens) + E3 ubiquitin-protein ligase Mdm2 (Homo sapiens) (UniProt O15151+Q00987); assay: inhibitors of human Mdm2-MdmX association, primary screen, cell-based, luminescence, split luciferase, SaOS-2, uHTS (AID 485346); conditions: SaOS-2 split-luciferase Mdm2/MdmX complementation, at 8 µM, active compounds read high
Sequence (O15151 whole entry, looked up): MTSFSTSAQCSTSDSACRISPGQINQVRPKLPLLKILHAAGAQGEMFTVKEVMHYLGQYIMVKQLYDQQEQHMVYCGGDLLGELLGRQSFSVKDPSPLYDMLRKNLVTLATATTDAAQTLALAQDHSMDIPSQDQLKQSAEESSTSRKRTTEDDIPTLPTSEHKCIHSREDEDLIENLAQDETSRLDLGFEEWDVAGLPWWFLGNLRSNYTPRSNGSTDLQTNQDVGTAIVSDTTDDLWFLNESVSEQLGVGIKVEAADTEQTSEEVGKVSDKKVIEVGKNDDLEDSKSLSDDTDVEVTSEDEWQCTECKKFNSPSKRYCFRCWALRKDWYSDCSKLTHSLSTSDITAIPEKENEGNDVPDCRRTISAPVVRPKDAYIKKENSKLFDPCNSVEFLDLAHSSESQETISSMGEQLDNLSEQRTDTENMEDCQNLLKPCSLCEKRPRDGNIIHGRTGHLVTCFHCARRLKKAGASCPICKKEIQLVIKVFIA
Sequence (Q00987 whole entry, looked up): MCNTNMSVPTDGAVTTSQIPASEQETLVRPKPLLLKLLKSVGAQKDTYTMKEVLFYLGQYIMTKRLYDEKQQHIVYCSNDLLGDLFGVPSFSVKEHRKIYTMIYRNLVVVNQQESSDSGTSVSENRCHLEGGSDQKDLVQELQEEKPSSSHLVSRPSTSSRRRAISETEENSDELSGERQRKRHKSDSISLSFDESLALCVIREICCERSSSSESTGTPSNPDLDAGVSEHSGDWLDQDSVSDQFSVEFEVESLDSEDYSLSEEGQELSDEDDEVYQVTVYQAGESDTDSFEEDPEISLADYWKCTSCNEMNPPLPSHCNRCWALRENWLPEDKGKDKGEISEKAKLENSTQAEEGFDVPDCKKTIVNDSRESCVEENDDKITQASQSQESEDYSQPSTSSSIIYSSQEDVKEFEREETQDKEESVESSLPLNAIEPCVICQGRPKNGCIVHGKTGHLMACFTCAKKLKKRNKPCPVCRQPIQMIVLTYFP

Going from COc1ccccc1C(=O)COC(=O)CSCC(=O)Nc1cc(C)on1 to COc1ccccc1C(=O)NC(=O)COC(=O)C1CC1, the inhibition falls from 9.62% to -22.8%.

Going from COc1ccc(-c2nc3cnccn3c2NC2CCCCC2)cc1-c1cccc(Cl)c1 to CCOc1cc(-c2nc3cc(C)ccn3c2NCC2CCCO2)ccc1O (centres undefined), the inhibition falls from 34.9% to 22.2%.

Going from CCOc1ccc(C(=O)Nc2ccc(CN3CCOCC3)cc2)cc1Cl to CCc1ccc(NC(=O)c2ccc(Cn3cc([N+](=O)[O-])cn3)cc2)cc1, the inhibition rises from -7.17% to 7.69%.

First: CCN(CC)C(=O)Cn1cc(S(=O)(=O)CC(=O)NCc2ccc3c(c2)OCO3)c2ccccc21
Second: Cc1ccc(CNC(=O)Cn2cnc3c(NCc4ccccc4)ncnc32)o1
The inhibition of the first is lower: 15.5% for the first, 28.2% for the second.

First: O=C(N[C@@H](Cc1ccccc1)C(=O)OCc1ccccc1)c1nc[nH]c1C(=O)NC1CCNCC1
Second: CC(C)(C)OC(=O)CNC(=O)c1[nH]cnc1C(=O)N[C@@H](Cc1ccccc1)C(=O)OCc1ccccc1
The inhibition of the first is higher: 20.5% for the first, 9.35% for the second.

Going from CC(C)c1ccc(NC(=O)[C@@H](NC(=O)N2CC(=O)Nc3ccccc32)C(C)C)cc1 to Cc1ccc(N2C(=O)c3ccccc3C2(O)c2ncc[nH]2)cc1 (centres undefined), the inhibition falls from 46.3% to 11%.

Compared with O=C(N1CCCC1)C12CC3CC(C1)CC(C(=O)N1CCCC1)(C3)C2, NC(=O)COc1ccccc1C(=O)NC12CC3CC(CC(C3)C1)C2 is higher in inhibition: 0.875% for the first, 3.86% for the second.

First: CC(Sc1nnc(-c2ccccc2F)n1C1CC1)C(N)=O (centres undefined)
Second: CC(=O)NC(Cc1ccc(F)c(F)c1)C(=O)NC1CCN(c2nnnn2-c2ccccc2)CC1 (centres undefined)
The inhibition of the first is lower: 2.33% for the first, 6.6% for the second.

First: O=S1(=O)CCO[C@H]2Cc3ccccc3[C@H]2N1Cc1ccccc1
Second: O=C1c2ccccc2C(=O)N1CCC(c1ccccc1)c1ccco1 (centres undefined)
The inhibition of the first is higher: -0.566% for the first, -4.99% for the second.

Compared with Cn1cc([N+](=O)[O-])c(C(=O)Nc2ccc3c(c2)OCCO3)n1, Cc1cc(C)n2nc(C(=O)Nc3cccc(S(=O)(=O)N4CCOCC4)c3)nc2n1 is lower in inhibition: 15.1% for the first, 7.78% for the second.

First: CC(C)CCN(C(=O)c1csnn1)C(C(=O)NC1CCCC1)c1ccccc1 (centres undefined)
Second: Cc1cc(NC(=O)CCC(=O)N(c2cccc(F)c2)C(C(=O)NC2CCCC2)c2ccncc2)no1 (centres undefined)
The inhibition of the first is higher: 1.25% for the first, -20% for the second.

Compared with CCOC(=O)c1ccc(NC(=O)c2cccnc2)cc1, Cc1cc([N+](=O)[O-])nn1CC(=O)Nc1ccc(Cc2ccncc2)cc1 is higher in inhibition: -5.28% for the first, 2.13% for the second.

Going from CCCC(=O)Nc1nc2ccc(NC(=O)c3c(F)c(F)c(OC)c(F)c3F)cc2s1 to Cc1noc(NS(=O)(=O)c2ccc(NC(=O)c3oc4ccc(F)cc4c3C)cc2)c1C, the inhibition falls from 40.2% to -34%.

Compared with Clc1ccc(C2[C@H]3CN(CC4CCCCC4)[C@H](c4ccccc4)C34CC2(c2cccnc2)C4)cn1 (some centres undefined), COC(=O)c1ccc(C23CC4(C2)[C@H](CN(Cc2cccnc2)[C@@H]4c2ccccc2)C3c2ccc(Cl)nc2)cc1 (some centres undefined) is higher in inhibition: -0.579% for the first, 21.5% for the second.

First: CC1CCC(N2CC(=O)N(Cc3ccc4c(c3)OCO4)C(c3ccc(F)cc3)C2=O)CC1 (centres undefined)
Second: COCCCN1C(=O)C(=O)/C(=C(/O)c2ccc(S(=O)(=O)N3CCOCC3)cc2)C1c1ccc(F)cc1 (centres undefined)
The inhibition of the first is higher: -7.03% for the first, -23.9% for the second.

Compared with CC1=CC(C)(C)Nc2ccc(OC(=O)C(Cc3ccccc3)N3C(=O)C4CCCCC4C3=O)cc21 (centres undefined), O=C(CN1C(=O)C2C3CCC(C3)C2C1=O)Oc1ccc2ccccc2c1 (centres undefined) is lower in inhibition: 42.7% for the first, 12% for the second.

Compared with NC(=O)COc1ccc(C23CC4CC(CC(C4)C2)C3)cc1, COc1ccc(N2CCN(CCNC(=O)Nc3cc(Cl)ccc3Cl)CC2)cc1 is higher in inhibition: -45% for the first, 14.4% for the second.

Compared with CCOC(=O)N1CCN(C(=O)CSc2nc(=O)n3cccc(C)c3n2)CC1, CCCN(CCC)c1nc2c(C)cccn2c(=O)c1/C=C1/SC(=S)N(Cc2ccco2)C1=O is higher in inhibition: -0.597% for the first, 2.98% for the second.

Going from CCCCn1c(N)c(N(CC(C)C)C(=O)c2ccc(Br)o2)c(=O)[nH]c1=O to CCn1nc(C)c(CNC(=O)C2CCC(=O)N(Cc3cccc(F)c3)C2)c1C (centres undefined), the inhibition rises from 25.9% to 28.2%.

Compared with CNc1ccc(SC#N)cc1, COc1ccccc1C1=CC(=O)C[C@H](c2ccc(F)cc2)C1 is lower in inhibition: 0.392% for the first, -0.761% for the second.

First: CC(=NCc1ccco1)c1c(C(F)(F)F)[nH]n(-c2nc3ccccc3s2)c1=O
Second: COc1ccc(C2=NN(c3nc4ccccc4s3)C(=O)C2)cc1
The inhibition of the first is lower: 0.099% for the first, 1.88% for the second.

Going from O=C(C[C@H]1C[C@H](C(=O)N2CCOCC2)[C@@]2(CCC3CCCC3)c3[nH]c4ccc(Cl)cc4c3CCN2C1=O)NCc1ccco1 to COc1ccc2[nH]c3c(c2c1)CCN1C(=O)C(CC(=O)NCCCN(C)C)C[C@H](C(=O)N2CCOCC2)[C@@]31CCC1CCCC1 (some centres undefined), the inhibition falls from 49.9% to -3.6%.

First: COCCN(C(=O)C(C)C)c1nnc(-c2ccc(C(C)(C)C)cc2)s1
Second: CCOc1cc2[nH]c(=S)n(Cc3ccc(C(=O)NCCOC)cc3)c(=O)c2cc1OCC
The inhibition of the first is lower: -22.5% for the first, 19.2% for the second.

First: O=C(NC1(C(F)(F)F)NC(=O)N(C2CCCCC2)C1=O)c1ccco1 (centres undefined)
Second: COC(=O)NC1(C(F)(F)F)NC(=O)N(C2CCCCC2)C1=O (centres undefined)
The inhibition of the first is higher: 1.56% for the first, -5.21% for the second.

First: CC(Oc1ccc(F)cc1)C(=O)Nc1cc(S(=O)(=O)N2CCOCC2)ccc1N1CCN(C)CC1 (centres undefined)
Second: CN1CCN(c2ccc(S(=O)(=O)N3CCCCC3)cc2NC(=O)Cc2ccccc2F)CC1
The inhibition of the first is higher: 13.7% for the first, 9.14% for the second.

Going from Cc1cc(NC(=O)/C=C/C(=O)N(CC(=O)NC2CCCC2)c2ccc(F)cc2)no1 to O=C(Nc1cc2ccccc2oc1=O)C1CCCCC1, the inhibition falls from -19.5% to -82.7%.

First: CCOc1cc(/C=N/NC(=O)c2cc(-c3ccccc3)nc3ccccc23)ccc1O
Second: COc1ccc(/C=N/NC(=O)c2cc(-c3cccc(C)c3)nc3ccccc23)cc1O
The inhibition of the first is lower: -10.1% for the first, 34.6% for the second.

Compared with O=C(NCCCN1CCOCC1)c1cnn2c(-c3ccccc3)cc(-c3ccccc3)nc12, O=C(NCCc1ccccc1)Oc1ccc(Cl)cc1 is lower in inhibition: 37.7% for the first, 11.2% for the second.

Going from CCN1CCN(c2ccc(S(=O)(=O)N3CCCCC3)cc2NC(=O)c2cccc(NC(C)=O)c2)CC1 to COc1ccc(Cn2c(=S)[nH]c3cc(C(=O)N4CCCCC4)ccc3c2=O)cc1, the inhibition rises from 12% to 14.8%.

Compared with COc1cc2[nH]c(=S)n(Cc3ccc(C)o3)c(=O)c2cc1OC, COc1cc2[nH]c(=S)n(CCN3CCCCC3C)c(=O)c2cc1OC (centres undefined) is higher in inhibition: 2.31% for the first, 39.9% for the second.

Compared with Cc1ccc(CNC(=O)CCCNC(=O)c2ccc(Cl)cc2)n1C, O=C(CCNc1n[nH]c(=O)[nH]c1=O)N/N=C\c1ccc(Br)cc1 is lower in inhibition: 22.5% for the first, 9.18% for the second.

Going from CCN(Cc1ccncc1)C(=O)CCc1ccccc1 to S=c1[nH]c(-c2cccs2)cn1-c1ccccc1, the inhibition falls from 16.5% to -16.2%.

Going from Cc1cc(C(=O)NNC(=O)c2ccccc2O)c(C)o1 to CC1=C(C)CC(C(=O)NNC(=O)c2csc3c2CCC(C(C)(C)C)C3)C(C(=O)O)C1 (centres undefined), the inhibition falls from 30% to 7.93%.

For COc1ccc(-c2nc3cc(C)ccn3c2NC2CCCCC2)cc1SC1CCCCC1, the inhibition was 92.7% (active).
For CC(C)(C)OC(=O)N1CCC(NC(=O)c2[nH]cnc2C(=O)N[C@@H](Cc2ccccc2)C(=O)OCc2ccccc2)CC1, the inhibition was 65.6% (active).
Cn1cc([N+](=O)[O-])c(C(=O)Nc2cnn(Cc3ccc(F)cc3)c2)n1 was tested, and the inhibition was 61.3% (active).
In the case of CCCC(=O)Nc1nc2ccc(NC(=O)c3cccnc3)cc2s1, the inhibition is reported as 56.4% (active).
In the case of FC(F)(F)c1ccc(CN2C[C@@H]3C(c4ccccc4)C4(c5ccccc5)CC3(C4)[C@H]2c2ccccc2)cc1 (some centres undefined), the inhibition is reported as 93.9% (active).
With CC1=CC(C)(C)Nc2ccc(OC(=O)CN3C(=O)C4CCCCC4C3=O)cc21 (centres undefined) the inhibition was 54% (active).
In the case of CCOC(=O)CC1C(=O)NCCN1c1nc2c(C)cccn2c(=O)c1/C=C1\SC(=S)N(C(C)CC)C1=O (centres undefined), the inhibition is reported as 59% (active).
COc1ccccc1C(=O)NC(=S)NC12CC3CC(CC(C3)C1)C2 was tested, and the inhibition was 63.6% (active).
For COC(=O)Cc1[nH]n(-c2nc3ccccc3s2)c(=O)c1C(C)=Nc1ccc(OC)cc1, the inhibition was 77.3% (active).
In the case of COc1ccc(CNC(=O)C[C@H]2C[C@H](C(=O)N3CCOCC3)[C@@]3(CCC4CCCC4)c4[nH]c5ccc(Cl)cc5c4CCN3C2=O)cc1OC, the inhibition is reported as 92.6% (active).
In the case of O=C1NC(Nc2nc3ccccc3s2)(C(F)(F)F)C(=O)N1C1CCCCC1 (centres undefined), the inhibition is reported as 66.2% (active).
With Cc1cc(NC(=O)/C=C/C(=O)N(c2ccccc2C)C(C(=O)NC2CCCC2)c2ccc(F)cc2)no1 (centres undefined) the inhibition was 63.1% (active).
For CCOc1ccc(-c2cc(C(=O)N/N=C/c3ccc(O)cc3)c3ccccc3n2)cc1, the inhibition was 76.9% (active).
For CCN1CCN(c2ccc(S(=O)(=O)N3CCCCC3)cc2NC(=O)Cc2c(Cl)cccc2Cl)CC1, the inhibition was 65.1% (active).
With COc1cc2[nH]c(=S)n(Cc3ccc(F)cc3)c(=O)c2cc1OC the inhibition was 81.3% (active).
With CCOc1cc2[nH]c(=S)n(Cc3ccc(C(=O)N4CCN(C)CC4)cc3)c(=O)c2cc1OCC the inhibition was 91.7% (active).
CC1=C(C)CC(C(=O)NNC(=O)c2ccccc2O)C(C(=O)O)C1 (centres undefined) was tested, and the inhibition was 60.5% (active).
With O=c1oc2ccccc2cc1-c1cn(-c2ccccc2)c(=S)[nH]1 the inhibition was 88.3% (active).
